Results: the supplement of paper PMC8866396
Values joined by “and” are separate entries in the source; they are usually repeats but may differ in a detail not shown here. Identical values can stand only once. ± gives the standard deviation of the averaged measurements.

Tests used:
IL-6-GFP PC-9GR = experiment: cell viability (CCK-8 OD) relative to DMSO control (fraction of control); higher = more viable cells; details: compound concentration: 10 uM; treatment time: 48 h
Summary of the method: (§1)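 PC-9 and PC-9GR lung cancer cells carrying a lentiviral construct that overexpresses IL-6-GFP were seeded in 96-well plates at 3000 cells/well. Every compound in a purchased 510-compound library was applied at a final 10 μM for 48 h, and a parallel set of plates was kept for GFP imaging. Cell viability was read by CCK-8 absorbance, taking each well's optical density as a ratio to the vehicle control well. Two independent replicates were run.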

IL-6-GFP PC-9 = experiment: as above; details: compound concentration: 10 uM; treatment time: 48 h
Summary of the method: as §1

| Compound | cell viability (IL-6-GFP PC-9GR) | cell viability (IL-6-GFP PC-9) |
| --- | --- | --- |
| N#CCC(C1CCCC1)n1cc(-c2ncnc3[nH]ccc23)cn1 (stereo not given) | 1.08 and 1.17 | 1.11 and 0.753 |
| CC1(C)OC2CC3C4CCC5=CC(=O)C=CC5(C)C4C(O)CC3(C)C2(C(=O)CO)O1 (stereo not given) [Desonide] | 0.804 ± 0.24 | 0.683 ± 0.22 |
| CS(=O)(=O)n1cc2c(n1)CN(C1COC(c3cc(F)ccc3F)C(N)C1)C2 (stereo not given) [Omarigliptin (MK-3102)] | 0.931 ± 0.14 | 1.02 ± 0.25 |
| CNCc1ccc(-c2[nH]c3cc(F)cc4c3c2CCNC4=O)cc1.O=P(O)(O)O | 0.93 ± 0.16 | 1.05 ± 0.15 |
| CC(Cn1ccc(-c2ccc(C#N)c(Cl)c2)n1)NC(=O)c1cc(C(C)O)[nH]n1 (stereo not given) [Darolutamide (ODM-201)] | 0.858 ± 0.18 | 0.962 ± 0.21 |
| O=c1ccc2cc3ccoc3cc2o1 [Psoralen] | 0.808 ± 0.11 | 1.13 ± 0.057 |
| CC(=O)O.CCNC(=O)C1CCCN1C(=O)C(CCCNC(=N)N)NC(=O)C(CC(C)C)NC(=O)C(CC(C)C)NC(=O)C(Cc1ccc(O)cc1)NC(=O)C(CO)NC(=O)C(Cc1c[nH]c2ccccc12)NC(=O)C(Cc1c[nH]cn1)NC(=O)C1CCC(=O)N1 (stereo not given) [Leuprolide Acetate] | 1.16 ± 0.31 | 1.28 ± 0.073 |
| Oc1ccc(/C=C/c2cc(O)cc(O)c2)cc1 [Resveratrol] | 1.38 ± 0.065 | 1.37 ± 0.064 |
| O=C(O)c1cc(O)c(O)c(O)c1 [Gallic acid] | 0.792 ± 0.22 | 0.369 ± 0.14 |
| COc1cc2c3cc1Oc1c(OC)c(OC)cc4c1C(Cc1ccc(O)c(c1)Oc1ccc(cc1)CC3N(C)CC2)N(C)CC4.Cl.Cl (stereo not given) [Berbamine (dihydrochloride)] | 1.14 ± 0.35 | 1.04 ± 0.053 |
